# Legend:
# Assay in all cases: DAPPL (digital affinity profiling via proximity ligation, sequencing); 10 mM Tris-HCl pH 7.5, 50 mM NaCl, 1 mM DTT, 4% glycerol, room temperature, 30 min; GST-TFs on glutathione beads, 16-mer random dsDNA library, 0.1% formaldehyde crosslink after washing; high values mean tight binding
# [1] = target: T1, FLI1 (Homo sapiens, UniProt Q01543 1-452); details: protein: recombinant; tags: N-terminal GST; dsDNA, one strand shown
# T1 sequence: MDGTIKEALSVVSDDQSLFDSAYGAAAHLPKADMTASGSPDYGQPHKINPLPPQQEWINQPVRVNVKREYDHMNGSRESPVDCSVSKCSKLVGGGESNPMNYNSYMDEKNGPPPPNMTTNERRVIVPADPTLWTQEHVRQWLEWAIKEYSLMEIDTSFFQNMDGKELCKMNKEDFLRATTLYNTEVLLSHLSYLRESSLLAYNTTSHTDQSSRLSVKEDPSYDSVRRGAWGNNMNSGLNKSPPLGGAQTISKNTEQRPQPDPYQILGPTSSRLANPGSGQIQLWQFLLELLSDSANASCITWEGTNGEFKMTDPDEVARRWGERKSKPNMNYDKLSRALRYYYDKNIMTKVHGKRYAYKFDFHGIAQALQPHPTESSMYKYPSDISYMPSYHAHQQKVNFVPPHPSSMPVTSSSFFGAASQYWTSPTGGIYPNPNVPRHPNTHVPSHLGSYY
# Summary of the method: (§1)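 Human transcription factors carrying a GST fusion were produced in yeast, bound to glutathione beads, tagged with DNA barcodes and pooled together with a tag-only sample. Each pool was held with 200 nmole of a random double-stranded 16-mer DNA library in Tris/NaCl/DTT/glycerol buffer for 30 min at room temperature, then washed, crosslinked in 0.1% formaldehyde, proximity-ligated with BsaI/T4 ligase (1 h, 37 °C), PCR-amplified and sequenced on an Illumina NextSeq500. Binding signal is the read frequency of each hexamer for a given factor divided by its frequency in the tag-only sample.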
# [2] = target: T2, ELK1 (Homo sapiens, UniProt P19419 1-428); details: protein: recombinant; tags: N-terminal GST; dsDNA, one strand shown
# T2 sequence: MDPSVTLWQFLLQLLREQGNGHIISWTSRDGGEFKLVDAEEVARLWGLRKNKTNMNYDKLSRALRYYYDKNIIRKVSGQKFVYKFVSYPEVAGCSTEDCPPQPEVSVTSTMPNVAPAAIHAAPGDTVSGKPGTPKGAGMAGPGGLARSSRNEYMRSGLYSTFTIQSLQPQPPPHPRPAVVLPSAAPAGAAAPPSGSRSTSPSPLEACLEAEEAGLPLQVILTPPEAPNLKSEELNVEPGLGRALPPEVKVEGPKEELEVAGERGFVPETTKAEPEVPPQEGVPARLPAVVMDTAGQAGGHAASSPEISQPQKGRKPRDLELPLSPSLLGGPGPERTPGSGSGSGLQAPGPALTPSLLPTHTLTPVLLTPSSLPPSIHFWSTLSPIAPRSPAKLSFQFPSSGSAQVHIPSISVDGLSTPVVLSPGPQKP
# Summary of the method: as §1
# [3] = target: T3, GABPA (Homo sapiens, UniProt Q06546 1-454); details: protein: recombinant; tags: N-terminal GST; dsDNA, one strand shown
# T3 sequence: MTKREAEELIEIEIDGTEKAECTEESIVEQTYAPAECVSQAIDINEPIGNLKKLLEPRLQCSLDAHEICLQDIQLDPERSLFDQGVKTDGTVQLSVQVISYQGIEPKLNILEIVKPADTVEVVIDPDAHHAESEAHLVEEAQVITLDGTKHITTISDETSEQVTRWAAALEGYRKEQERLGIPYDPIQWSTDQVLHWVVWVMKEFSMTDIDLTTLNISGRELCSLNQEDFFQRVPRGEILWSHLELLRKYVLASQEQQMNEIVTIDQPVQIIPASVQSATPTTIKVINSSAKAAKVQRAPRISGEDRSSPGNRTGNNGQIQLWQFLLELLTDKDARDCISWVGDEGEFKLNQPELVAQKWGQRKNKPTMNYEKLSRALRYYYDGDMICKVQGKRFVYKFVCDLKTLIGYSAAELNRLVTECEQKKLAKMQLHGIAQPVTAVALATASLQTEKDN
# Summary of the method: as §1
# [4] = target: T4, ERG (Homo sapiens, UniProt P11308 1-479); details: protein: recombinant; tags: N-terminal GST; dsDNA, one strand shown
# T4 sequence: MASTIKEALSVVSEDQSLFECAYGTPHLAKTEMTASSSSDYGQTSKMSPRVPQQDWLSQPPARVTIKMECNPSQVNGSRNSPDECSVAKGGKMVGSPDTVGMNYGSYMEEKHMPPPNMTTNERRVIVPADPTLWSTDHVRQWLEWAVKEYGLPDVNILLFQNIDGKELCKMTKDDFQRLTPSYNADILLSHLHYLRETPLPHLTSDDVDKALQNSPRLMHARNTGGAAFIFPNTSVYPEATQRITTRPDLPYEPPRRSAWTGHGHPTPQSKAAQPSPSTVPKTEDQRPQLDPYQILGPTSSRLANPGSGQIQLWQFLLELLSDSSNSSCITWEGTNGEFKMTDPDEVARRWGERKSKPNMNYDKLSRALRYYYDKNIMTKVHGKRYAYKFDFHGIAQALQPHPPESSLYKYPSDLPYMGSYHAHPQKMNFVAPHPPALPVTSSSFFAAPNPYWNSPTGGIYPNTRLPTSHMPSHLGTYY
# Summary of the method: as §1
# [5] = target: ELF1 (Homo sapiens, UniProt P32519 1-619); details: protein: recombinant; tags: N-terminal GST; dsDNA, one strand shown
# ELF1, sequence (P32519 whole entry): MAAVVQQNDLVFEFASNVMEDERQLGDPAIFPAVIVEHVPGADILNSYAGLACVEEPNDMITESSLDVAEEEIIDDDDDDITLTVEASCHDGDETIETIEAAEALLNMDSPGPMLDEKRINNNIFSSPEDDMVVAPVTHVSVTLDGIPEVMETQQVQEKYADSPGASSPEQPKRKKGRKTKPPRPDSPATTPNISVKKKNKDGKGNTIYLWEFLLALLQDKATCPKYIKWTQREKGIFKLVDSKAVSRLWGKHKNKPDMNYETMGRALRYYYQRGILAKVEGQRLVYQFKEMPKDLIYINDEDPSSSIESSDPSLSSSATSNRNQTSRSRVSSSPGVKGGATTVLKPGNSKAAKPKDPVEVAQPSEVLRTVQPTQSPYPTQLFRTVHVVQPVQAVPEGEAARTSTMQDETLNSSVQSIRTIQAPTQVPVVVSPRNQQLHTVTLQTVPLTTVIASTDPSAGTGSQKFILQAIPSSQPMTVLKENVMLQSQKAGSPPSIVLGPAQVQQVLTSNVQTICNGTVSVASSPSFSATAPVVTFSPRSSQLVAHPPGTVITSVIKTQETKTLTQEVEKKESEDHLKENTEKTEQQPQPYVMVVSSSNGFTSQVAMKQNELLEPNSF
# Summary of the method: as §1
# [6] = target: T5, EHF (Homo sapiens, UniProt Q9NZC4 1-300); details: protein: recombinant; tags: N-terminal GST; dsDNA, one strand shown
# T5 sequence: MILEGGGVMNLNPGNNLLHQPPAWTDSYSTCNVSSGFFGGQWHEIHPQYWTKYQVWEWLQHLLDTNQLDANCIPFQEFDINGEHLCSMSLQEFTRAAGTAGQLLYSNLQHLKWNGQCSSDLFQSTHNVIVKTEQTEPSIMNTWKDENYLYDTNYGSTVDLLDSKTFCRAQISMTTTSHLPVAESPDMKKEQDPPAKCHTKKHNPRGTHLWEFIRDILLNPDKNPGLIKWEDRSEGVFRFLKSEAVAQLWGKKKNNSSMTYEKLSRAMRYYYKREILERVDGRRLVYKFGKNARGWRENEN
# Summary of the method: as §1
# [7] = target: SPI1 (Homo sapiens, UniProt P17947 1-270); details: protein: recombinant; tags: N-terminal GST; dsDNA, one strand shown
# Summary of the method: as §1
# [8] = target: SPIB (Homo sapiens, UniProt Q01892 1-262); details: protein: recombinant; tags: N-terminal GST; dsDNA, one strand shown
# SPIB, sequence (Q01892 whole entry): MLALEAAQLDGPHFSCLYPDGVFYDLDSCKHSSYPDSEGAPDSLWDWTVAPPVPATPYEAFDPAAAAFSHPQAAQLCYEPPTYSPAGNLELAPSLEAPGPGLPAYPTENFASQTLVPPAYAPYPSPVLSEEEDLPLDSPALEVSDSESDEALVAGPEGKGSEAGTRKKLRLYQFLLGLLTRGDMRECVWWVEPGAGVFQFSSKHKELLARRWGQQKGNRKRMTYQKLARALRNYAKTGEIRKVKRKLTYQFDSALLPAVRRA
# Summary of the method: as §1
# [9] = target: T6, ELK3 (Homo sapiens, UniProt P41970 1-407); details: protein: recombinant; tags: N-terminal GST; dsDNA, one strand shown
# T6 sequence: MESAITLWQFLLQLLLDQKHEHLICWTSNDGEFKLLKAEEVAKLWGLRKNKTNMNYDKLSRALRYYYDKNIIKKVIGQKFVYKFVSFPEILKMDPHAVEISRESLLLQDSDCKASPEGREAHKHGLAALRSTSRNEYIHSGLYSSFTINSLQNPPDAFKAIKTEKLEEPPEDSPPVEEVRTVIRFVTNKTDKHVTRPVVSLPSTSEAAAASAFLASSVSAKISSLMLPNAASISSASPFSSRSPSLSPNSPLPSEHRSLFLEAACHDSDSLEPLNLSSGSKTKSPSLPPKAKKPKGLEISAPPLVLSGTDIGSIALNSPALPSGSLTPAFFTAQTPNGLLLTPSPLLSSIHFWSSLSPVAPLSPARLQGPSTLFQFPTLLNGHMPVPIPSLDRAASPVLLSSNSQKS
# Summary of the method: as §1
# [10] = target: T7, FEV (Homo sapiens, UniProt Q99581 1-238); details: protein: recombinant; tags: N-terminal GST; dsDNA, one strand shown
# T7 sequence: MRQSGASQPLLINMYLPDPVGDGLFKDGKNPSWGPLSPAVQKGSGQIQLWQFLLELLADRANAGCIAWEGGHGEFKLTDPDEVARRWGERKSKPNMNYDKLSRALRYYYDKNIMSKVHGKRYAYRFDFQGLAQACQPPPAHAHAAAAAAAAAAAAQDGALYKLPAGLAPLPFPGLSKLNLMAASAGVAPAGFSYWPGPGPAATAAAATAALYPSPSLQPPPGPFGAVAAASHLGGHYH
# Summary of the method: as §1
# [11] = target: ETV5 (Homo sapiens, UniProt P41161 1-510); details: protein: recombinant; tags: N-terminal GST; dsDNA, one strand shown
# ETV5, sequence (P41161 whole entry): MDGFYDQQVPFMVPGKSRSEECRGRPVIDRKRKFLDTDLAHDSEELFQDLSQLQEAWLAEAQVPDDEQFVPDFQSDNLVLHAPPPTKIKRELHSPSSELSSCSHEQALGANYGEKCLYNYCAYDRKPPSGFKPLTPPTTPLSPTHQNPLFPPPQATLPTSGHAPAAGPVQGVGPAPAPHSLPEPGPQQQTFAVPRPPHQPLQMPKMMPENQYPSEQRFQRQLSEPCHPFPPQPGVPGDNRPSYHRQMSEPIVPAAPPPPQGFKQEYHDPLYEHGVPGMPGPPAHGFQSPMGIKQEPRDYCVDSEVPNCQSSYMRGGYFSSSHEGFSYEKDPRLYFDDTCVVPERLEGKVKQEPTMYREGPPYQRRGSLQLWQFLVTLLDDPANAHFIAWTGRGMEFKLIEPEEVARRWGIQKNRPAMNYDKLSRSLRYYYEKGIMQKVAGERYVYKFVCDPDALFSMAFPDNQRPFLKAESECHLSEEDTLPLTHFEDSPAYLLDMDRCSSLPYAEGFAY
# Summary of the method: as §1
# [12] = target: HSF1 (Homo sapiens, UniProt Q00613 1-529); details: protein: recombinant; tags: N-terminal GST; chain copies: 3; dsDNA, one strand shown
# HSF1, sequence (Q00613 whole entry): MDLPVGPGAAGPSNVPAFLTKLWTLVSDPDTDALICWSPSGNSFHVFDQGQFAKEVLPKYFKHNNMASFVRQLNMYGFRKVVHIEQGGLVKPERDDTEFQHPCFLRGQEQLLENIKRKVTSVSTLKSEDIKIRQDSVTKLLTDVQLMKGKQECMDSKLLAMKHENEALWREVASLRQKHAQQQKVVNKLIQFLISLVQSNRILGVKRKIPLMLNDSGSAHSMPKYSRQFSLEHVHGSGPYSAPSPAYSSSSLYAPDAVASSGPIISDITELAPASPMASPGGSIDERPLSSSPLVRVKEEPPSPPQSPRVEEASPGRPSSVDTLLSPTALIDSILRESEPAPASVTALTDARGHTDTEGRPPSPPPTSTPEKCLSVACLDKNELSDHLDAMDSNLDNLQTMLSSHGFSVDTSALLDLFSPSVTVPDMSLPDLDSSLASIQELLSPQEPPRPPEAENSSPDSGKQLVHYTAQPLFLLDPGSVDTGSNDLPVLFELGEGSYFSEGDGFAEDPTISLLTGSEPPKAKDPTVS
# Summary of the method: as §1
# [13] = target: T8, SPIC (Homo sapiens, UniProt Q8N5J4 1-248); details: protein: recombinant; tags: N-terminal GST; dsDNA, one strand shown
# T8 sequence: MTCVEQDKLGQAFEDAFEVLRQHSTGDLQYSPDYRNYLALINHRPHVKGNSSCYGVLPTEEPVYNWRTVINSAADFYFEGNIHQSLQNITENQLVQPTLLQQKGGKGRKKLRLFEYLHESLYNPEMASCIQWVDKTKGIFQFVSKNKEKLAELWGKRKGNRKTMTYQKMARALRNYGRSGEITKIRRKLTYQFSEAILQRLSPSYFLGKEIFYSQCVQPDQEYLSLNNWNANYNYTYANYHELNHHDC
# Summary of the method: as §1
# [14] = target: ELF4 (Homo sapiens, UniProt Q99607 1-663); details: protein: recombinant; tags: N-terminal GST; dsDNA, one strand shown
# ELF4, sequence (Q99607 whole entry): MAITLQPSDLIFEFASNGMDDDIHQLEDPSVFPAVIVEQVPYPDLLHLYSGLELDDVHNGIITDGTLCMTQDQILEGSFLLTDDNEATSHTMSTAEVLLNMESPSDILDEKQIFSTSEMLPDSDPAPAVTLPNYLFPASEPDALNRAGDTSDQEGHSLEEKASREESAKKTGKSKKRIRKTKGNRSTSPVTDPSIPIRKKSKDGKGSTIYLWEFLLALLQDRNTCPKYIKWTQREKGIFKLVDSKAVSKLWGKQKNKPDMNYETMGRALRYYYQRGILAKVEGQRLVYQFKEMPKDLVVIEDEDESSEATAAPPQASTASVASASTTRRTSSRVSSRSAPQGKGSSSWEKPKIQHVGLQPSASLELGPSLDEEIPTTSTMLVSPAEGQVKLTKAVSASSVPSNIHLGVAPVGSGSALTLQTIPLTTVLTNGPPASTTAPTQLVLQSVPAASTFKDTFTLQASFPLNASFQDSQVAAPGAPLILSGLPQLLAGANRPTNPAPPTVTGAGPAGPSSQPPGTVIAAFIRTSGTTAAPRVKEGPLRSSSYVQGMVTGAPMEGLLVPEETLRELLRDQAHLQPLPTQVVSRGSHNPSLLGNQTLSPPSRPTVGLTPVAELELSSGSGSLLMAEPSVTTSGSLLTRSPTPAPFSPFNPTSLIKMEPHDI
# Summary of the method: as §1
# [15] = target: T9, ELK4 (Homo sapiens, UniProt P28324-2 1-405); details: protein: recombinant; tags: N-terminal GST; dsDNA, one strand shown
# T9 sequence: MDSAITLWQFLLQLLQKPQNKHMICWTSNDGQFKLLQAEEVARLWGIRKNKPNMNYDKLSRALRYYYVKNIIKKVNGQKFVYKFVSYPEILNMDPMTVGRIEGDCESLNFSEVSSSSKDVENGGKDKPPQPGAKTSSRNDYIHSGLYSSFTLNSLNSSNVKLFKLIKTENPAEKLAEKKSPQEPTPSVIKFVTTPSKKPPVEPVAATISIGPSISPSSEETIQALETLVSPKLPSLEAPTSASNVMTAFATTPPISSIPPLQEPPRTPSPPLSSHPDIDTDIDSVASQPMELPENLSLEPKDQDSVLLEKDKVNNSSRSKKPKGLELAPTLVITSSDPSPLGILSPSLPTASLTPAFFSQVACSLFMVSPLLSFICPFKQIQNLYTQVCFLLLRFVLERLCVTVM
# Summary of the method: as §1
# [16] = target: T10, ETV2 (Homo sapiens, UniProt O00321 1-342); details: protein: recombinant; tags: N-terminal GST; dsDNA, one strand shown
# T10 sequence: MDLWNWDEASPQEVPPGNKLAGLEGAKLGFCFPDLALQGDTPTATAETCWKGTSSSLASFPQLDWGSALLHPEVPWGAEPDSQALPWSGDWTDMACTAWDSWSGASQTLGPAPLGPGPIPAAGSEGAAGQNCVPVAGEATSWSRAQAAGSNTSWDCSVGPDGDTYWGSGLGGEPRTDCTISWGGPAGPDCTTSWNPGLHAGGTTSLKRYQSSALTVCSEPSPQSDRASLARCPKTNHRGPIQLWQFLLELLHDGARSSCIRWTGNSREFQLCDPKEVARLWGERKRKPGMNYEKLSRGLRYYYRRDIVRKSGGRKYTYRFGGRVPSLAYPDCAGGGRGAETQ
# Summary of the method: as §1
# [17] = target: T11, ELF3 (Homo sapiens, UniProt P78545 1-371); details: protein: recombinant; tags: N-terminal GST; dsDNA, one strand shown
# T11 sequence: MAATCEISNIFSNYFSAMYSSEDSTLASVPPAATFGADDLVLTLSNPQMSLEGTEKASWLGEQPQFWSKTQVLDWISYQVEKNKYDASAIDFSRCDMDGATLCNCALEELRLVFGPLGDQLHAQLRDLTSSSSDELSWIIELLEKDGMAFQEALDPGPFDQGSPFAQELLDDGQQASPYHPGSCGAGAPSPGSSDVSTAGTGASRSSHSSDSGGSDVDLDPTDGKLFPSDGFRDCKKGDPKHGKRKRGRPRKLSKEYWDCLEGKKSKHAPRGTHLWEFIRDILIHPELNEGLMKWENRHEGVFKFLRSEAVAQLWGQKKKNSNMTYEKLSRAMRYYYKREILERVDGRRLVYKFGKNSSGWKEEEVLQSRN
# Summary of the method: as §1
# [18] = target: CRX (Homo sapiens, UniProt O43186 1-299); details: protein: recombinant; tags: N-terminal GST; dsDNA, one strand shown
# CRX, sequence (O43186 whole entry): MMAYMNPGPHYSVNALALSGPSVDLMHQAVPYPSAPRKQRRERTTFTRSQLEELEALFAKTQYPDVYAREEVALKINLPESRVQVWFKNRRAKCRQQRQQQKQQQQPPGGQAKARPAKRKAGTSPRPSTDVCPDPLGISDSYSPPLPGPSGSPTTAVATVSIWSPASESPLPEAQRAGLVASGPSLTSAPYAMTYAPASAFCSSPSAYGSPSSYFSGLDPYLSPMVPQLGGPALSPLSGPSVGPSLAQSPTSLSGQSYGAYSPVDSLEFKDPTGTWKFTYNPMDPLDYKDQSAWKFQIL
# Summary of the method: as §1
# [19] = target: ETV1 (Homo sapiens, UniProt P50549 1-477); details: protein: recombinant; tags: N-terminal GST; dsDNA, one strand shown
# ETV1, sequence (P50549 whole entry): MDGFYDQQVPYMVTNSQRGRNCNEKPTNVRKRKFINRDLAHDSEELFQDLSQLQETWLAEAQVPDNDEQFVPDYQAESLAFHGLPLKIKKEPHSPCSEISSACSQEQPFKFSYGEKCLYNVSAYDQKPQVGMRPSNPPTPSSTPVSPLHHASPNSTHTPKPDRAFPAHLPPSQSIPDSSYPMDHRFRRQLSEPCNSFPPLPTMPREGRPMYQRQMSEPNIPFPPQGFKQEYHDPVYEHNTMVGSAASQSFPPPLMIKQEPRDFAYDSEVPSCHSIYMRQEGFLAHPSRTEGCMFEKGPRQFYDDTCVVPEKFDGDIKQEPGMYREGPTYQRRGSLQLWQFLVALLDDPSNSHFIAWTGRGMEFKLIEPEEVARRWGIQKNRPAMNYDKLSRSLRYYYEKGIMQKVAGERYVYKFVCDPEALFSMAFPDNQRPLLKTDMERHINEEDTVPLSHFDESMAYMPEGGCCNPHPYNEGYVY
# Summary of the method: as §1
sequence,measurement,setting,value
ATGAAA,binding signal,[1],"1.11 fold enrichment (6-mer frequency, TF over GST control)"
same,binding signal,[2],"1.17 fold enrichment (6-mer frequency, TF over GST control)"
same,binding signal,[3],"1.16 fold enrichment (6-mer frequency, TF over GST control)"
same,binding signal,[4],"1.17 fold enrichment (6-mer frequency, TF over GST control)"
same,binding signal,[5],"1.2 fold enrichment (6-mer frequency, TF over GST control)"
same,binding signal,[6],"1.16 fold enrichment (6-mer frequency, TF over GST control)"
same,binding signal,[7],"1.2 fold enrichment (6-mer frequency, TF over GST control)"
same,binding signal,[8],"1.15 fold enrichment (6-mer frequency, TF over GST control)"
same,binding signal,[9],"1.06 fold enrichment (6-mer frequency, TF over GST control)"
same,binding signal,[10],"1.13 fold enrichment (6-mer frequency, TF over GST control)"
same,binding signal,[11],"1.12 fold enrichment (6-mer frequency, TF over GST control)"
same,binding signal,[12],"1.16 fold enrichment (6-mer frequency, TF over GST control)"
same,binding signal,[13],"1.24 fold enrichment (6-mer frequency, TF over GST control)"
same,binding signal,[14],"1.2 fold enrichment (6-mer frequency, TF over GST control)"
same,binding signal,[15],"1.21 fold enrichment (6-mer frequency, TF over GST control)"
same,binding signal,[16],"1.15 fold enrichment (6-mer frequency, TF over GST control)"
same,binding signal,[17],"1.19 fold enrichment (6-mer frequency, TF over GST control)"
same,binding signal,[18],"1.08 fold enrichment (6-mer frequency, TF over GST control)"
same,binding signal,[19],"1.2 fold enrichment (6-mer frequency, TF over GST control)"

# From PMC7862700, “An all-to-all approach to the identification of sequence-specific readers for epigenetic DNA modifications on cytosine”
